Data on 16 compounds can be found in PubChem BioAssay.

Test [1] relates to XIP peptide (Xip251-270) binding. Nature of the test: XIP fragment 251-270 binding compounds – biochemical, small-molecule microarray, fluorescence 635/667 nm, 0.1 µg/mL protein, primary screen (AID 1182). As to conditions: fluorescent protein binding, 635 nm, higher = more signal, called active from +8 up or from −8 down.
A further test relates to XIP peptide (Xip251-270). Nature of the test: compounds binding XIP fragment 251-270 – biochemical, small-molecule microarray, fluorescence 635/667 nm, 0.5 µg/mL protein, primary screen (AID 1183). The following applies: fluorescence 635 nm, higher = more signal.
A short description of test [2]: blood-stage malaria parasite viability loss – strain 3D7, DAPI fluorescence, 100 nL, primary screen (AID 1184).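 Also: parasites grown inside human red blood cells in medium with human serum.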 As to conditions: P. falciparum 3D7 growth, 3 d, higher = more signal.
Test [3] addresses Homeobox protein Hox-A13 (Mus musculus) (UniProt Q62424). Nature of the test: disruptors of Hoxa13 oligonucleotide interaction – biochemical, fluorescence polarization, labeled oligonucleotide, primary screen (AID 1185). As to conditions: Hoxa13:DNA binding, 15 min, higher = more signal, called active from +8 up or from −8 down. For orientation: In fluorescence polarisation assays a small probe gives low polarisation when free and higher when bound to something large.

Test [4] can be described thus: blockers of DNA damage checkpoint Chk1 activation – imaging, HeLa, hydroxyurea, phospho-Chk1 antibody, percent positive cells, primary screen (AID 1186). The following applies: hydroxyurea-induced phospho-Chk1 immunofluorescence imaging, higher = more signal.
Test [5] is described as follows: blockers of DNA damage checkpoint Chk1 activation – imaging, HeLa, hydroxyurea, phospho-Chk1 nuclear intensity, primary screen (AID 1187). The following applies: hydroxyurea-induced phospho-Chk1 immunofluorescence imaging, higher = more signal.

Calls of active or inactive are those of the source. Unless noted, no rule for the calls is given here.

Chain of Homeobox protein Hox-A13 (Mus musculus) (Q62424 whole entry, looked up): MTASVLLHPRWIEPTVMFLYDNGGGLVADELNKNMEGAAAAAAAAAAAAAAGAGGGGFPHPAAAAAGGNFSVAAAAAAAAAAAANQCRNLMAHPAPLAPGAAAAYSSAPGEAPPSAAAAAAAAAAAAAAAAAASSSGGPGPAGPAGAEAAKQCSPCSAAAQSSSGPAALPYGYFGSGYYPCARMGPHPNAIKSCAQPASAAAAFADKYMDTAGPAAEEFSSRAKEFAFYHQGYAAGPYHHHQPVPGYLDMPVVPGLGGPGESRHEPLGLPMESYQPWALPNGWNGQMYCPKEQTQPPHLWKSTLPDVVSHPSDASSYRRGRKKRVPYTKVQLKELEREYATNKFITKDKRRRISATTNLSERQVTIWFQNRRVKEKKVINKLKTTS

On to `COC(=O)[C@@]1(Cc2ccc(OC)cc2)[C@H]2c3cc(C(=O)N(C)C)n(Cc4ccccc4)c3C[C@H]2CN1C(=O)c1ccccc1`, for which the composite z-score is 0.0961 (inactive) in test [1] and -0.248 in the test with XIP peptide (Xip251-270). For the same compound, the z-score in test [2] is -0.921; in test [3], -0.853 (inactive); in test [4], -0.342 (inactive); in test [5], -0.687 (inactive).
In the case of `C=CC[C@]1(C(=O)N(C)C)N=C(c2ccc(OCCCO)cc2)O[C@H]1c1ccccc1N=[N+]=[N-]`, the composite z-score in test [1] was 0.845 (inactive); in the test on XIP peptide (Xip251-270), 0.382. In addition, the z-score in test [2] was -1.8; in test [3] it was -3.37 (inactive); in test [4], -0.22 (inactive); in test [5], -0.0961 (inactive).
For `C[C@H]1C2=C3C(CC[C@H]4C(OCc5ccc(F)cc5C(F)(F)F)OC[C@](C)([C@@H]34)N(C(=O)OC(C)(C)C)C2)C(CO)C1CO` (stereo partly specified), the values for the composite z-score (in test [1]; in the test with XIP peptide (Xip251-270)) were 0.456 (inactive) and 0.724, respectively. The z-score in test [2] was -0.736; in test [3], -4.04 (inactive); in test [4], 0.491 (inactive); in test [5], 0.52 (inactive).
As for `CC(C)(C)OC(=O)CC[C@]1(C(=O)O)N=C(c2ccc(OCCCO)cc2)O[C@H]1c1ccccc1`, the composite z-score in test [1] was -0.0164 (inactive); in the test on XIP peptide (Xip251-270), 0.543. The z-score was -1.62 in test [2], -3.48 (inactive) in test [3], -0.388 (inactive) in test [4] and -0.243 (inactive) in test [5].
Regarding `O=C(CCCCCCC(=O)Nc1ccccc1)N/N=C/c1ccccc1`, the figures for the composite z-score (in test [1]; in the test on XIP peptide (Xip251-270)) were -0.531 (inactive) and -0.57, respectively. The z-score was 1.01 in test [2], 0.458 (inactive) in test [3], -0.156 (inactive) in test [4] and -0.425 (inactive) in test [5].
In the case of `COCCCNC(=O)[C@]1(Cc2ccccc2CN=[N+]=[N-])N=C(c2ccc(OCCCO)cc2)O[C@@H]1c1ccccc1`, the values for the composite z-score (in test [1]; with XIP peptide (Xip251-270)) were 0.0968 (inactive) and 0.598, respectively. For the same compound, the z-score was -2.41 in test [2], -6.44 (inactive) in test [3], -0.401 (inactive) in test [4] and -0.24 (inactive) in test [5].
`COc1cc(CO)cc(I)c1O[C@H]1C=C(C(=O)NCCO)C[C@@H](N(Cc2ccc(F)cc2)C(=O)C2CCCO2)[C@@H]1O` (stereo partly specified): the figures for the composite z-score (in test [1]; in the test with XIP peptide (Xip251-270)) were -0.192 (inactive) and -0.318, respectively. Further, the z-score in test [2] was 0.463; in test [3] it was -4.27 (inactive); in test [4], 0.36 (inactive); in test [5] it was 0.824 (inactive).
As for `Cc1ccc(S[C@]2(C(=O)NCC(C)C)CC(=O)N(Cc3ccccc3Cl)[C@@H]2c2ccc(CO)cc2I)cc1`, the composite z-score was 2.28 (inactive) in test [1] and 0.157 with XIP peptide (Xip251-270). Besides, the z-score in test [2] is -0.548; in test [3], -2.97 (inactive); in test [4], -0.346 (inactive); in test [5], -0.237 (inactive).
Turning to `COc1ccccc1CN1C(=O)c2ccccc2[C@@H](C(=O)NC(C)C)[C@@H]1c1ccc(CO)cc1`, the composite z-score in test [1] was 0.0282 (inactive); in the test with XIP peptide (Xip251-270), 0.905. In addition, the z-score in test [2] is -0.425; in test [3], -1.9 (inactive); in test [4], 0.19 (inactive); in test [5], 0.686 (inactive).
Turning to `C[C@H]1ON(c2ccc(C(=O)OC(C)(C)C)cc2)[C@@H](c2ccc(O)cc2)[C@@H]1C(=O)N1C(=O)OC[C@@H]1c1ccccc1`, the values for the composite z-score (in test [1]; with XIP peptide (Xip251-270)) were 0.0197 (inactive) and 0.446, respectively. The z-score was -1.47 in test [2], -4.21 (inactive) in test [3], 0.148 (inactive) in test [4] and 0.062 (inactive) in test [5].
`C=C(COC)/C(=C/C[C@@H](OC(=O)c1ccncc1)c1ccc(CO)o1)c1cnc2ccccc2c1`: the composite z-score was 0.86 (inactive) in test [1] and 0.726 in the test with XIP peptide (Xip251-270). Also, the z-score in test [2] is -0.58; in test [3] it was -5.9 (inactive); in test [4], 0.496 (inactive); in test [5], 0.671 (inactive).
Consider `C=C(COC)/C(=C/C[C@@H](OC(=O)c1ccncc1)c1ccc(OCCO)cc1)c1cnc2ccccc2c1`, for which the composite z-score in test [1] was 0.39 (inactive); in the test with XIP peptide (Xip251-270), 0.595. In addition, the z-score is -2.93 in test [2], -5.37 (inactive) in test [3], -0.0998 (inactive) in test [4] and 0.349 (inactive) in test [5].
For the compound `NC(=O)N1C(=O)C2C(C1=O)C1C=C(c3ccc(CO)cc3)C2C(C2CC2)N1Cc1sc2ccccc2c1Cl` (stereo unspecified), the composite z-score was 0.703 (inactive) in test [1] and 0.726 with XIP peptide (Xip251-270). The z-score in test [2] was -2.1; in test [3], -2.31 (inactive); in test [4], -0.0244 (inactive); in test [5] it was -0.0866 (inactive).
Consider `O=C(O)[C@H]1C[C@H]2C(=O)N3CCC[C@H]3C(=O)N2[C@H]1c1cccc(OCCO)c1`, for which the composite z-score in test [1] is 0.25 (inactive); in the test on XIP peptide (Xip251-270), 0.335. For the same compound, the z-score in test [2] was -0.0612; in test [3] it was -3.62 (inactive); in test [4], -0.217 (inactive); in test [5], 0.0679 (inactive).
For the compound `COCCOC(=O)N1C(=O)[C@@]2(c3cc(C#Cc4ccc(OC)cc4)ccc31)[C@H](C(=O)N1CCCCCCC1)[C@H]1C(=O)O[C@H](c3ccccc3)[C@H](c3ccccc3)N1[C@@H]2c1ccc(O)cc1`, the composite z-score in test [1] is 1.73 (inactive); in the test on XIP peptide (Xip251-270), 0.669. For the same compound, the z-score in test [2] was -2.31; in test [3] it was 2.16 (inactive); in test [4] it was -0.29 (inactive); in test [5] it was -0.537 (inactive).
Take `Cc1ccc(S[C@]2(C(=O)NC(C)C)CC(=O)N(C3Cc4ccccc4C3)[C@@H]2c2ccc(CO)cc2I)cc1`: the composite z-score in test [1] was -0.325 (inactive); in the test on XIP peptide (Xip251-270), 0.86. The z-score in test [2] is -0.619; in test [3], -2.24 (inactive); in test [4], 0.425 (inactive); in test [5], 0.191 (inactive).
